Test results from PubChem BioAssay (NCATS).
Results filed as inconclusive are left out. The source made the active and inactive calls. Calls follow the shape of the dose curve; as a rule, active = well fitted activation curve with a large enough effect; inconclusive = small, poorly fitted or top-dose-only effect, or another doubt; inactive = no such curve, though single readings can be large or run the other way.
Potency is read from the fitted curve at half-maximal effect.

The molecules below were run against Rap guanine nucleotide exchange factor 3 (Homo sapiens) (UniProt O95398) (assay: Counterscreen qHTS for agonist of cAMP-regulated guanine nucleotide exchange factor 3 (EPAC1) (AID 1645889; also: nearly all actives have a fitted effect of over 40% in size; as to activation: % of control where 0% means no effect)). Conditions: EPAC1 Rap1B-BODIPY-GDP exchange, fluorescence; series mostly up to 154 µM; activation: at the top concentration.
From the text: Assay Provider (PI): Xiaodong Cheng Ph.D. The University of Texas Medical Branch, […], TX MLPCN Grant: NS066510 In multi-cellular eukaryotic organisms, the effects of cAMP are transduced by two ubiquitously-expressed intracellular cAMP receptors, the classic protein kinase A/cAMP-dependent protein kinase (PKA/cAPK) and the more recently discovered exchange protein directly activated by cAMP/cAMP-regulated guanine nucleotide exchange factor (EPAC/cAMP-GEF). Both PKA and EPAC are ubiquitously expressed in all tissues, and an increase in intracellular cAMP levels will lead to the activation of both PKA and EPAC. Therefore, careful dissections of the individual role and relative contribution of EPAC and PKA within the overall cAMP signaling in various model systems are critical for further elucidating the mechanism of cAMP signaling. To date no EPAC-specific antagonists and agonist, as well as isoform-specific agonists have been reported, and developing EPAC-specific pharmacological probes to determine the physiological functions that EPAC play in the overall cAMP-mediated signaling remains a major challenge within the research field. Furthermore, identified regulators of EPAC may lead to new mechanism-based therapeutic strategies specifically targeting the EPAC / cAMP-signaling components as EPAC has been implicated to play important roles in major human pathological conditions such as diabetes, heart disease, and cancer. This qHTS will be used to screen the Molecular Libraries Small Molecule Repository (MLSMR) as a concentration-titration series using the NCGC unique quantitative screening (qHTS) platform to find activators for EPAC1. In addition, this assay will also be used as a counterscreen for the EPAC2 qHTS. This fluorescent based assay is developed and validated for EPAC1 that measures exchange using EPAC effector Rap1 complex with BODIPY-GDP, a GDP analog with a tethered fluorophores. Activators are identified by monitoring the change in fluorescence signal as the exchanged free BODIPY-GDP has a reduced fluorescence compared to Rap1-bound BODIPY-GDP. Increase in signal (activation) is the desired outcome for the EPAC1 agonist while no activity in this assay is desired for the EPAC2 agonist counterscreen. Reference: [1] de Rooij, J., Zwartkruis, F. J., Verheijen, M. H., Cool, R. H., Nijman, S. M., Wittinghofer, A., and Bos, J.L. (1998) Nature 396, 474-477. Kawasaki, H., Springett, G. M., Mochizuki, N., Toki, S., Nakaya, M., Matsuda, M., Housman, D. E., and Graybiel, A. M. (1998) Science 282, 2275-2279.
EPAC1 Counterscreen PROTOCOL TABLE SEQUENCE No. (e.g., 1, 2, 3, etc.); […] (e.g., Cells, Incubation, Reagent, etc.); VALUE and DESCRIPTION. 1. Reagent. 3 uL. [1x] 250 nM Rap1B-BODIPY-GDP, and 50 uM GDP. 2a. Compound. 23 nL. Control 6,572 uM cAMP (working concentration). 2b, 2c. Compound. 23 nL. Control activator and inhibitor; 234 - 30,000 uM cAMP and 16.4 - 10,000 uM. 2d. Compound. 46 nL. MLSMR follow-up library; 0.64 - 10,000 uM. 3. Time. 15 sec, 1000rpm. Centrifuge. 4. Time. 5 min. Incubation at room temperature. 5. Detector. Fluorescence. (Read 1), Ex/Em = 480 nm / 540 nm. 6. Time. 30 min. Incubation at room temperature. 7. Detector. Fluorescence. (Read 2), Ex/Em = 480 nm/ 540 nm. 8. Reagent. 1uL. Dispense either [4x] 10 uM cAMP or buffer. 9. Time. 15 sec, 1000 rpm. Centrifuge. 10. Time. 5 min. Incubation at room temperature. 11. Detector. Fluorescence. (Read 3), Ex/Em = 480 nm / 540 nm. 12. Time. 30 min. Incubation at room temperature. 13. Detector. Fluorescence. (Read 4), Ex/Em = 480 nm / 540 nm. NOTES (numbers refer to Sequence numbers above; values are from representative experiments) 1. Medium-binding black solid-bottom Greiner plates (789176-F). Dispense 3 uL of [1x] 250 nM Rap1B-BODIPY-GDP, and 50 uM GDP into columns 1 to 48. 2a. Control compound cAMP (6,572 uM, column 3, rows 1 to 32) single pin-transferred for a [final] of 50 uM. 2b. […]
`CC1(Cc2cc(Cl)ccc2C(F)(F)F)C(=O)Nc2cc(F)ccc21` (stereo not given) was tested, and the activation was 12.6% [at 30.8 µM] (inactive). In the case of `O=C(CSc1nnc(SCc2ccc(Cl)cc2)s1)N/N=C/c1ccc(C(=O)O)cc1`, the “activation” value is reported as 25.6% (inactive). With `CCc1c(O)cc(=O)n(-c2ccccc2)c1-c1ccccc1` the “activation” value was 22.9% (inactive). With `CCOC(=O)c1cc(-c2nnc(SCC(=O)Nc3ccc(F)cc3)o2)c(C)nc1C` the “activation” value was -4.17% (inactive). For `Oc1ccc(NCc2ccc(OCc3ccccc3Cl)cc2)cc1`, the Potency was 56.2 µM (active). For `C=CCN(CC=C)Cc1cc(=O)oc2cc(C)c(Cl)cc12`, the activation was 3.33% [at 30.8 µM] (inactive). `Cc1ccc2nc(SCC(=O)c3c(N)n(C4CC4)c(=O)[nH]c3=O)[nH]c2c1` was tested, and the “activation” value was 9.21% (inactive). `Cc1oc2ccc(O)c(CN(C)Cc3ccccc3)c2c1C(=O)Nc1cccc(C(F)(F)F)c1` was tested, and the “activation” value was -22.9% (inactive). For `O=C(CN1CCCCC1)Nc1cc(Cl)ccc1Oc1ccccc1`, the “activation” value was 29.7% (inactive). For `O=C(c1ccc2c(c1)CCCC2)N1CCN(c2nc3ccc(F)cc3s2)CC1`, the “activation” value was -20% (inactive). With `O=C(NCc1ccc(F)cc1)C(c1cccnc1)N(C(=O)c1csnn1)c1ccccc1` (stereo not given) the activation was 5.08% [at 30.8 µM] (inactive). With `CCOC(=O)N1CCC(Nc2nc3ccccc3n3cnnc23)CC1` the activation was 4.26% [at 30.8 µM] (inactive). For `CC1(C(=O)NS(=O)(=O)c2ccc3ccccc3c2)CCN1C(=O)Cc1ccc(-c2ccccc2)cc1` (stereo not given), the activation was 21.8% [at 30.8 µM] (inactive). `CCCN1C(=O)c2[nH]nc(-c3cccc(OC)c3)c2C1c1ccccn1` (stereo not given) was tested, and the “activation” value was 16.1% (inactive). In the case of `CCCCn1cc2c(c1-c1ccccc1Br)c(=O)n(C)c(=O)n2C`, the “activation” value is reported as 19.1% (inactive). `O=C(O)CN1C(=O)/C(=C\C(Br)=C\c2ccccc2)SC1=S` was tested, and the activation was 8.49% [at 30.8 µM] (inactive). For `Cc1ccc(C2CC(=O)Oc3cc(C)c(Br)c(C)c32)cc1` (stereo not given), the “activation” value was 23% (inactive). `Cc1ccc(-c2csc(/C(C#N)=C(\O)CCl)n2)cc1` was tested, and the activation was 14.1% [at 30.8 µM] (inactive). For `COc1ccc([C@H]2CC(=O)C=C(c3cc(OC)ccc3OC)C2)cc1`, the “activation” value was 0.105% (inactive). In the case of `COC(=O)/N=C(/Cc1ccc(OC)cc1)c1ccc(OC)cc1`, the “activation” value is reported as 13.4% (inactive). With `COc1cccc(-c2nc(SCC(=O)Nc3nc(-c4ccccc4)c(C)s3)[nH]c(=O)c2C#N)c1` the “activation” value was -6.26% (inactive). `CCCC[C@@H]1C=C(C(=O)O)[C@H](c2ccc(Cl)c(Cl)c2)N1S(=O)(=O)c1ccc(C)cc1` was tested, and the “activation” value was -20.4% (inactive). In the case of `NS(=O)(=O)c1cccc(Nc2nc3ccccc3nc2NS(=O)(=O)c2ccc(Cl)cc2)c1`, the “activation” value is reported as -19.5% (inactive). In the case of `Cc1noc(C)c1COc1ccccc1C(=O)NCCc1ccc(Cl)cc1`, the “activation” value is reported as 23.6% (inactive). For `COc1ccc(O)c(C(=O)c2cc(SCC(=O)O)c3nc4sc5c(c4c(=O)n3c2)CCCC5)c1`, the “activation” value was 18.2% (inactive). `N#Cc1c(-c2cccs2)nc(SCC(=O)c2ccc(Br)cc2)[nH]c1=O` was tested, and the activation was 12.5% [at 30.8 µM] (inactive). `O=C(Nc1ccccc1C(=O)Nc1nnc(C(F)(F)F)s1)c1ccccc1Cl` was tested, and the “activation” value was -0.544% (inactive). For `COc1ccc(/C=N\Nc2ccc([N+](=O)[O-])cc2)c(C(=O)O)c1OC`, the “activation” value was 8.33% (inactive). For `CC(=O)NC(C)(c1ccccc1)c1nc(-c2cccc(C(F)(F)F)c2)cs1` (stereo not given), the “activation” value was -5.91% (inactive). In the case of `Cc1cccc(C(=O)Nc2cc(S(=O)(=O)N3CCOCC3)ccc2N2CCCC2)c1`, the “activation” value is reported as 10.7% (inactive). In the case of `O=c1oc2cc(O)ccc2cc1-c1nnc(Nc2ccccc2F)s1`, the Potency is reported as 3.55 µM (active). `COc1cc(/C=C2/NC(=O)NC2=O)cc(Br)c1OCc1ccc(C(=O)O)cc1` was tested, and the activation was 11.1% [at 30.8 µM] (inactive). For `COc1cc(/C=C2/SC(=S)N(CC(=O)O)C2=O)ccc1OC(=O)c1cccs1`, the “activation” value was 8.96% (inactive). With `N#Cc1c(Nc2ccccc2)sc(C(=O)c2ccccc2)c1N` the activation was 19.9% [at 30.8 µM] (inactive). For `CCOC(=O)c1cc(-c2ccc(/C=C3/C(=O)N(c4ccc(C(=O)O)cc4)N=C3C)o2)ccc1Cl`, the “activation” value was 13% (inactive). In the case of `Cc1ccc(C(=O)Nc2ccccc2[N+](=O)[O-])cc1S(=O)(=O)N1CCOCC1`, the “activation” value is reported as 18.9% (inactive). `Cc1c(CCC(=O)O)c(=O)oc2cc(OCc3ccccc3Br)ccc12` was tested, and the “activation” value was 7.78% (inactive). For `Fc1ccc2c(-c3cccc(C(F)(F)F)c3)c(-c3ccccc3)ncc2c1`, the “activation” value was 14.4% (inactive). `Cc1ccc(-c2ccccc2C2=CC(=O)CC(C)(C)C2=O)cc1` was tested, and the activation was 11.7% [at 30.8 µM] (inactive). For `COc1ccc(/C=N/N=C2/C(=O)Nc3ccccc32)cc1O`, the activation was 36.3% [at 30.8 µM] (inactive).
